BL2 CD40 inh = CD40 pathway inhibition in BL2 cells | 83,000 compounds, 0.94% hits | AID 1053188 | inhibition, % at 10 µM | BL2 NF-kB luciferase reporter, CD40L-induced, 4 h;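 active = mean inhibition of at least 50% with a set share of replicates also reaching that level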
Large screens that a line does not name were inactive; ! = not active in a repeat; [ ] = another dose, or the depositor's remark. Many of the other results were omitted from the sample, so hits are more common in it than they were.

COc1cc2c(cc1OC)[C@@H]1Cc3ccc(OC)c(OC)c3CN1CC2	none
Nc1nc(N)c2cc(CNc3ccc(Cl)c(Cl)c3)ccc2n1	BL2 CD40 inh 92
COc1ccccc1NC(=O)N(C)C[C@@H]1OCc2ccccc2-c2c(n(C)c3ccccc23)C(=O)N([C@H](C)CO)C[C@@H]1C	none
COC(=O)c1ccccc1-c1c2ccc(=N)cc-2oc2cc(N)ccc12	BL2 CD40 inh 49.3
O=C(NCCN1CCCC1)[C@H]1[C@H](CO)[C@H]2Cn3c(cccc3=O)[C@@H]1N2C(=O)c1ccccc1	none
CCc1csc(N2[C@H](C#N)[C@@H](c3ccc(-c4ccc(F)cc4)cc3)[C@@H]2CO)n1	none
CNC(=O)c1cc2c(s1)CCCCCC2	none
COc1cccc(/C=N/NC(=O)N/N=C/c2cccc(OC)c2O)c1O	none
CC(=O)NC[C@@H]1[C@@H](c2ccc(-c3cccnc3)cc2)[C@H](CO)N1C(=O)C1CCC1	none
Cc1c(CCOC(=O)CC23CC4CC(CC(C)(C4)C2)C3)sc[n+]1CC(=O)c1ccccc1	BL2 CD40 inh 70
Cn1c(=O)c(C(=O)c2ccccc2)c(O)c2ccccc21	none
C[C@@H]1CCCCO[C@@H](CN(C)Cc2ccc(C(F)(F)F)cc2)[C@H](C)CN([C@H](C)CO)C(=O)c2cc(NC(=O)Nc3cccc4ccccc34)ccc2O1	none
COc1ccccc1CN(C)C[C@@H]1OCc2ccccc2-c2c(n(C)c3ccccc23)C(=O)N([C@@H](C)CO)C[C@@H]1C	none
CC(=O)N(C)C[C@@H]1Oc2ccc(N(C)C)cc2CC(=O)N(C)C[C@@H]1C	none
O=C(NC1CC1)c1ccc(-c2nc3ccccc3s2)s1	BL2 CD40 inh 75
CN1[C@@H]2Cn3c(ccc(-c4ccc(F)cc4)c3=O)[C@H]1[C@@H](C(=O)NC1CCCCC1)[C@@H]2CO	none
COCC(=O)N1[C@@H](CO)[C@H](c2ccccc2)[C@@H]1CNC(=O)c1ccccn1	none
O=C(C1CCCC1)N1C[C@@H]2N[C@H](C1)C2c1ccc(/C=C/c2ccccc2)cc1 (some centres undefined)	BL2 CD40 inh 48.8!
O=C(C[C@H]1C[C@H]2c3cc(NC(=O)c4cccnc4)ccc3O[C@H]2[C@@H](CO)O1)NC1CCCCC1	none
O=C(CCCN1C(=O)c2cccc3cccc(c23)C1=O)OCC(=O)N1CCCCC1	none
CCC(C)NS(=O)(=O)c1ccc(NC(C)=O)cc1 (centres undefined)	none
C/C=C/c1ccc([C@@H]2[C@H](CO)N(C(C)=O)[C@H]2CNC(=O)c2ccncc2)cc1	none
CN(C)C(=O)C[C@@H]1CC[C@H]2[C@@H](COc3ccc(NC(=O)C4CCC4)cc3C(=O)N2C)O1	none
CN(C)C(=O)[C@H]1[C@H](CO)[C@H]2Cn3c(ccc(-c4ccncc4)c3=O)[C@H]2N1Cc1ccccc1	none
C[C@@H]1CN([C@H](C)CO)C(=O)Cc2cc(NS(=O)(=O)c3ccc(F)cc3)ccc2O[C@@H]1CN(C)Cc1ccc(C(F)(F)F)cc1	none
O=C(C[C@@H]1CC[C@H]2[C@@H](COC[C@H](O)CN2Cc2cc(F)ccc2F)O1)NCc1ccc(Oc2ccccc2)cc1	none
O=C(Nc1ccc(C(F)(F)F)cc1)N1C[C@@H]2N[C@H](C1)C2c1ccc(/C=C/c2ccccc2)cc1 (some centres undefined)	none
COc1ccc(/C=N/Nc2ncccc2[N+](=O)[O-])c(OC)c1	BL2 CD40 inh 68
C=C1C(=O)C23C(O)C1CCC2C12CCCC(C)(COC(C)=O)C1C(O)C3(O)OC2 (centres undefined)	BL2 CD40 inh 104
O=C(c1cc2ccccc2s1)N1CCOCC1	none
OC[C@@H]1[C@@H](c2ccccc2)C2(CN(Cc3cc(F)ccc3F)C2)N1CC1CCCC1	none
Cn1c(-c2ccccc2)c(C(=O)CCl)c2ccccc21	BL2 CD40 inh 71
CC=Cc1ccc2n(c1=O)C[C@H]1[C@H](CO)[C@@H](C(=O)NC3CCC3)[C@@H]2N1S(=O)(=O)c1cn(C)cn1 (mixture of isomers)	none
CCCC(=O)Nc1ccc2c(c1)C(=O)N(C)C[C@H](OC)[C@@H](C)CN(C(=O)c1ccccn1)[C@H](C)CO2	none
CC(C)OCCCNC(=O)CNC(=O)c1ccc(Cl)c(Cl)c1	BL2 CD40 inh 27.1

Compound activity (PubChem)
